From PubChem BioAssay come the findings set out here.

Assay [1] is described as follows: small molecules captured by biotinylated probe aFSTL3 – biochemical, small-molecule microarray, fluorescence 635/667, stem cell growth factor project, primary screen (AID 1064).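 Also: measures binding of the biotinylated anti-FSTL3 antibody to printed compounds.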 To be noted: higher = more signal.
Assay [2] in a line: binders from COS7 lysate, DM2A8 probe, primary screen, torsin A project, cell lysate, small-molecule microarray, fluorescence 635/667 (AID 1065). The following applies: higher = more signal, COS7 lysate expressing mutant human TOR1A.
A short description of assay [3]: small molecules captured by biotinylated probe aFGF2 – biochemical, small-molecule microarray, fluorescence 635/667, stem cell growth factor project, primary screen (AID 1067).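 Also: measures binding of biotinylated aFGF2 protein to printed compounds on slides; z-score merges feature fluorescence and signal-to-noise across triplicate slides.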 To be noted: higher = more signal.
Assay [4] in a line: small molecules captured by biotinylated probe aFGF10 – biochemical, small-molecule microarray, fluorescence 635/667, stem cell growth factor project, primary screen (AID 1071).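 Also: score merges 667 nm spot intensity and signal to noise from triplicate slides.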 The following applies: higher = more signal.
Assay [5] concerns the target Neurogenic locus notch homolog protein 2 (Homo sapiens) (UniProt Q04721). In words: small molecules binding Notch2 protein – biochemical, small-molecule microarray, 635 nm fluorescence, stem cell growth factors, primary screen (AID 1073). The following applies: higher = more signal.
Assay [6] has as its target Pro-neuregulin-1, membrane-bound isoform (Homo sapiens) (UniProt Q02297). Briefly: small molecules binding neuregulin-1 protein – biochemical, small-molecule microarray, fluorescence 635/667, psychiatric disease protein project, primary screen (AID 1075).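 Also: score combines 667 nm spot fluorescence with signal to noise.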 To be noted: NRG1 binding, 635 nm fluorescence, higher = more signal.
The subject of assay [7] is Neuregulin-1 EGF-like domain. Briefly: small molecules binding NRG1 EGF domain – biochemical, small-molecule microarray, 635 nm fluorescence, primary screen (AID 1081).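 Also: binding of the protein to compounds printed on small-molecule microarray slides.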 To be noted: higher = more signal.
Assay [8] in a line: FRG1 expression reporter modulators in myotubes – cell-based, C2C12 myotubes, firefly/Renilla luciferase, luminescence, FRG1 inhibition for FSHD, primary screen (AID 1084). The following applies: FRG1 promoter luciferase, higher = more signal, called active from +8 up or from −8 down.
Assay [9] in a line: small molecules captured by biotinylated probe aFST – biochemical, small-molecule microarray, fluorescence 635/667, stem cell growth factor project, primary screen (AID 1086).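 Also: score merges 667 nm fluorescence with signal-to-noise of each printed compound spot.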 To be noted: higher = more signal.
The nature of assay [10]: binders of probe aHhip on microarray, primary screen, stem cell growth factor project, biochemical, small-molecule microarray, fluorescence 635/667 (AID 1087).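 Also: score merges spot fluorescence at 667nm with spot signal to noise ratio.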 The following applies: higher = more signal.
In assay [11] the test system is PRMT1 (protein arginine N-methyltransferase 1). Briefly: small molecules binding arginine methyltransferase PRMT1 – biochemical, small-molecule microarray, 635 nm fluorescence, primary screen (AID 1088).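 Also: binding of Prmt1 protein to compounds spotted on small-molecule microarray slides.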 The following applies: higher = more signal.
Assay [12] can be described thus: growth effects on S. cerevisiae YJM789 – YJM789 clinical isolate, OD600, 24 h, basal, primary screen (AID 1089).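 Also: growth of clinical yeast isolate S. cerevisiae YJM 789 seeded 1000 cells per well; test concentration not given here.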 To be noted: higher = more signal, called active from +8 up or from −8 down.
Assay [13] is described as follows: S. pombe growth modifiers, basal conditions – strain 972, OD600, 24 h, no modulator, primary screen (AID 1090).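 Also: basal condition with compound alone and no growth modifier present; test concentration not given here.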 The following applies: S. pombe 972 growth, higher = more signal, called active from +8 up or from −8 down.
Assay [14] in a line: budding yeast growth modifiers under rapamycin – strain BY4716, OD600, 96 h, primary screen (AID 1091). Also: test concentration not given here. The following applies: S. cerevisiae BY4716 + rapamycin, higher = more signal, called active from +8 up or from −8 down.
The target of assay [15] is Torsin-1A-interacting protein 2 (Homo sapiens) (UniProt Q8NFQ8). In words: small molecules binding lysate-expressed LULL1 – cell lysate, human LULL1 lysate, 635/667 nm fluorescence, primary screen (AID 1092).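 Also: probe is lysate of COS7 cells overexpressing human LULL1; score merges per-feature 667 nm fluorescence with signal-to-noise.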 To be noted: small-molecule microarray, hLULL1 lysate binding, 635 nm fluorescence; higher = more signal.
Chain of Torsin-1A-interacting protein 2 (Homo sapiens) (Q8NFQ8 whole entry, looked up): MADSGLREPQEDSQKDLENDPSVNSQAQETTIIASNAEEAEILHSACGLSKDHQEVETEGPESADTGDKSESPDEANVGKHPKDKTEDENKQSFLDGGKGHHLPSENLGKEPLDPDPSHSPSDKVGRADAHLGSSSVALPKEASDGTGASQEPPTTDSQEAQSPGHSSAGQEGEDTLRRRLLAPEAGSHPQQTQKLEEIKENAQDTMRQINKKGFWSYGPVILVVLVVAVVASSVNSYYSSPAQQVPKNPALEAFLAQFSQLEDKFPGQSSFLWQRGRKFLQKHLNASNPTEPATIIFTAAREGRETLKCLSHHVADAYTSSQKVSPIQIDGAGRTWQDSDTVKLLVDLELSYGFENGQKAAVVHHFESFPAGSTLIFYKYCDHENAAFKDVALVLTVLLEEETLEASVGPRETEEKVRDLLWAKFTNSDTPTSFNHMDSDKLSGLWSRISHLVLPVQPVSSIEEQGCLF
The nature of assay [16]: optical density change of DRC41 E. coli – strain DRC41, OD650, 24 h, E. coli filamentation project, primary screen (AID 1093).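 Also: MC1000 strain lacking acrAB efflux and sulA so SOS filamentation is blocked; test concentration not given here.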 To be noted: E. coli DRC41 growth, higher = more signal, called active from +8 up or from −8 down.
Assay [17] in a line: probe aLefty2 binding to arrayed compounds – biochemical, biotinylated probe, 635/667 nm fluorescence, primary screen (AID 1094).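 Also: score merges spot fluorescence near 667 nm with spot signal-to-noise ratio.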 The following applies: small-molecule microarray, higher = more signal.
The subject of assay [18] is Noggin (protein binding on small-molecule microarray). Briefly: small molecules binding Noggin protein – biochemical, 635/667 nm fluorescence, primary screen (AID 1095).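 Also: score merges 667 nm feature fluorescence with signal to noise over triplicate slides.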 The following applies: 635 nm fluorescence, higher = more signal.
Assay [19] has as its target Neurogenic locus notch homolog protein 3 (Homo sapiens) (UniProt Q9UM47). In words: small molecules binding NOTCH3 protein – biochemical, 635/667 nm fluorescence, primary screen (AID 1096). To be noted: small-molecule microarray, 635 nm fluorescence, higher = more signal.
Assay [20] can be described thus: probe aEGFR binding to arrayed compounds – biochemical, biotinylated probe, 635/667 nm fluorescence, primary screen (AID 1097).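 Also: probe is a biotinylated anti-EGFR antibody binding compounds printed on slides; score combines fluorescence near 667 nm and signal to noise of each spot.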 To be noted: small-molecule microarray, higher = more signal.

Calls of active or inactive are those of the source.

Chain of Neurogenic locus notch homolog protein 3 (Homo sapiens) (Q9UM47 whole entry, looked up): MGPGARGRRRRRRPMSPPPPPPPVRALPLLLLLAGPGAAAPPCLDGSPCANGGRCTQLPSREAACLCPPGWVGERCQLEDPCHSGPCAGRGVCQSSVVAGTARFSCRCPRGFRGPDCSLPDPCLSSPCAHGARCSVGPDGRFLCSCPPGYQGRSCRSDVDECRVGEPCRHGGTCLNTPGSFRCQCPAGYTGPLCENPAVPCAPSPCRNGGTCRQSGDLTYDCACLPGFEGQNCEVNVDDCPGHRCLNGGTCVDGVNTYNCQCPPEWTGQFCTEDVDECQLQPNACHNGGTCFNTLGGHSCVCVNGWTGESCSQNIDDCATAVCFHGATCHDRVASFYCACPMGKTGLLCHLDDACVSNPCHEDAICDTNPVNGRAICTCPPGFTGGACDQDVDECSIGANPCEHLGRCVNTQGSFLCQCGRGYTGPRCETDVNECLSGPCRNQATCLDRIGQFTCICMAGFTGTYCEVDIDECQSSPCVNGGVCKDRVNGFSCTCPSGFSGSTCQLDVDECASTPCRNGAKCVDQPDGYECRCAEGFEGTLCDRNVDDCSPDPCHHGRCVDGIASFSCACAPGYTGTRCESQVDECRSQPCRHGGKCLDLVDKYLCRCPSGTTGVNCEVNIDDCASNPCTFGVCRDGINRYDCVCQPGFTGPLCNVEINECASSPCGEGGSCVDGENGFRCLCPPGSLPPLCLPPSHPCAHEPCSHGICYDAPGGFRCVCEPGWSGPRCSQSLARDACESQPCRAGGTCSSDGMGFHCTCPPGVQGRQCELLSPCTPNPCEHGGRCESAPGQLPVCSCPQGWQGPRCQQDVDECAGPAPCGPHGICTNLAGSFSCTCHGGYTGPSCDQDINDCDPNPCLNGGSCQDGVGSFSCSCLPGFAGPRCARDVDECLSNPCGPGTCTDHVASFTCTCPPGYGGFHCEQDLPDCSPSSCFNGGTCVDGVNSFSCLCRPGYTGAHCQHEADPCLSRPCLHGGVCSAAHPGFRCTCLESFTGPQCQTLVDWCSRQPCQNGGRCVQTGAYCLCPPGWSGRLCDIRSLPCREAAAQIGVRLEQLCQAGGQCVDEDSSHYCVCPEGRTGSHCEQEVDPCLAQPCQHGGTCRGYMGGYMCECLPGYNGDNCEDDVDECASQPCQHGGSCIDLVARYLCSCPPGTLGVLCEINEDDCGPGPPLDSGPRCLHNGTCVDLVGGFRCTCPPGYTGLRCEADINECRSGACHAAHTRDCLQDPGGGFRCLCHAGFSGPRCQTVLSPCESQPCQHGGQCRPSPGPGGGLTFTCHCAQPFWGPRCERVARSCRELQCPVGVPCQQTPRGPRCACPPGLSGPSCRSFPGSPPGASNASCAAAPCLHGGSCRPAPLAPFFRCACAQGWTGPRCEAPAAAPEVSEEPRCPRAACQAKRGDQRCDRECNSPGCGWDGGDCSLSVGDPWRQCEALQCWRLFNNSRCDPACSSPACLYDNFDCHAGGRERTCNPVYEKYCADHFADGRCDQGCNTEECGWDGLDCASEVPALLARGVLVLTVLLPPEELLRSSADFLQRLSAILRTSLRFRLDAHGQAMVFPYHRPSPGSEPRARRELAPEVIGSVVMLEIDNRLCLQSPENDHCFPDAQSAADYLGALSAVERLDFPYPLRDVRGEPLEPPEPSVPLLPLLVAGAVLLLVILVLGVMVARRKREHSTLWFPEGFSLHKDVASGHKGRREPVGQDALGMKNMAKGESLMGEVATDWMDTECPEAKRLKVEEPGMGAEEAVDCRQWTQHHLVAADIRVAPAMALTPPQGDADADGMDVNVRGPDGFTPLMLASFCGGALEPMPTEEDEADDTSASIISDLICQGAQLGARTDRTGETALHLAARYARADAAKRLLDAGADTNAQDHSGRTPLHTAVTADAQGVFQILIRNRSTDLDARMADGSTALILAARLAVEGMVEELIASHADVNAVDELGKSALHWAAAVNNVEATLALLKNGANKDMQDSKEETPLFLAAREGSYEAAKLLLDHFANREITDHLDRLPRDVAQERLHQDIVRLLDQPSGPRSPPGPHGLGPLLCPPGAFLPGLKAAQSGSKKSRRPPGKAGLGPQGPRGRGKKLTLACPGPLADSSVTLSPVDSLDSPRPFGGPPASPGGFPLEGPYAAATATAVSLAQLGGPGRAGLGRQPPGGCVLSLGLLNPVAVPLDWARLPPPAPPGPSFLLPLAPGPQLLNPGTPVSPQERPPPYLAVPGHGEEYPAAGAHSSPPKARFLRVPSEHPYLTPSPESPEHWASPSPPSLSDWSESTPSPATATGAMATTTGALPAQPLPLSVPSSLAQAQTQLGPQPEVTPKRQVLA
Chain of Pro-neuregulin-1, membrane-bound isoform (Homo sapiens) (Q02297 whole entry, looked up, the tested form may be a part, canonical isoform): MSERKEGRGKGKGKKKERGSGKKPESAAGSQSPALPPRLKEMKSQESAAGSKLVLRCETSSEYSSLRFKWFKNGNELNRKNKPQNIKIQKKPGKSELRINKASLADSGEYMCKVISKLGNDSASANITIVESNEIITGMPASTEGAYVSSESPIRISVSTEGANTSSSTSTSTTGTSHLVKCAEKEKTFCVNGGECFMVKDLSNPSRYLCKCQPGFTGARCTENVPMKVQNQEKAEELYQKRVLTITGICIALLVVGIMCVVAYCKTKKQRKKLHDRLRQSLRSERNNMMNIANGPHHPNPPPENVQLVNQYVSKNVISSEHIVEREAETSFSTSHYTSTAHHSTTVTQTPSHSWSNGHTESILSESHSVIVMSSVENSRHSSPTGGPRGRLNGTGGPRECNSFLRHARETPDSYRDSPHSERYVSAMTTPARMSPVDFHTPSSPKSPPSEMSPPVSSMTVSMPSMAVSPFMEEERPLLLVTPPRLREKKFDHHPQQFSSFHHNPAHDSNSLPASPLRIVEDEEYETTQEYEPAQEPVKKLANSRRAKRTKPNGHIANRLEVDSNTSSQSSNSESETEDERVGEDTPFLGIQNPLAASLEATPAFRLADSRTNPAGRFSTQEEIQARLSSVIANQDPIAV

On to `CCCC[C@H]1OB(O)C[C@H]2C1=C(COC)Cn1c(=O)n(-c3ccccc3)c(=O)n12`, for which the composite z-score in assay [1] is -0.516; in [2] it was 0.107; in [3] it was -0.157; in assay [4] it was 0.392; in [5], 0.325; in assay [6], -0.19. Also, the composite z-score is 0.484 in [7]; 0.199 in assay [9]; -0.236 in [10]; 0.601 in assay [11]; 0.814 in [15]; -0.208 in assay [17]. Further, the composite z-score in assay [18] is 0.0562; in [19], 0.121; in assay [20], -0.137. For the same compound, the z-score in [8] was 0.103 (inactive); in assay [12], 0.461 (inactive); in assay [13], 0.19 (inactive); in assay [14] it was -0.386 (inactive); in [16], 0.498 (inactive).
In the case of `[N-]=[N+]=Nc1ccccc1[C@@H]1OC(c2ccc(OCCCO)cc2)=N[C@]1(CCS(=O)(=O)c1ccccc1)C(N)=O`, the composite z-score in [1] was 0.109; in [2] it was -0.0445; in [3] it was 0.29; in assay [4], 0.829; in [5], 1.58; in assay [6] it was 1.63. Besides, the composite z-score in assay [7] was 1.23; in [9] it was 2.08; in assay [10] it was -0.213; in assay [11], 1.55; in [15], 3.64; in assay [17], 0.588. The composite z-score was 0.561 in [18], 0.91 in assay [19] and 0.122 in assay [20]. Further, the z-score in [8] is 1.14 (inactive); in [12], 0.193 (inactive); in assay [13] it was -1.36 (inactive); in assay [14], 0.199 (inactive); in assay [16], 0.743 (inactive).
As to `NCCCCCNC(=O)[C@@H]1C[C@@H]2C(=O)N[C@@H](Cc3ccccc3)C(=O)N2[C@@H]1c1ccc(O)cc1`, the composite z-score was determined as 0.266 in [1]; 0.0499 in [2]; 0.0257 in assay [3]; 0.507 in [4]; 1.12 in [5]; 1.05 in assay [6]. The composite z-score is 1.24 in assay [7]; 0.918 in assay [9]; -0.175 in [10]; 1.31 in [11]; 1.66 in assay [15]; -0.0717 in [17]. The composite z-score in assay [18] stood at 0.923; in assay [19] it was 0.452; in assay [20], 0.0381. Further, the z-score is 0.227 (inactive) in [8]; -0.247 (inactive) in assay [12]; -0.448 (inactive) in [13]; -0.367 (inactive) in [14]; -0.811 (inactive) in assay [16].
Take `O=C(NCCN1CCOCC1)[C@@H]1c2ccccc2C(=O)N(C2CCCCC2)[C@H]1c1ccc(CO)cc1`: the composite z-score in assay [1] is 0.64; in assay [2], -0.324; in assay [3], -0.0616; in [4], -0.413; in assay [5] it was -0.194; in [6], 0.96. Further, the composite z-score in [7] was 0.872; in assay [9], 0.106; in [10] it was -0.271; in assay [11], 0.403; in assay [15], 2.35; in assay [17] it was -0.0042. Besides, the composite z-score in assay [18] is -0.562; in [19], -0.565; in assay [20], -0.2. Also, the z-score in [8] is -0.658 (inactive); in [12], -0.166 (inactive); in [13], -0.556 (inactive); in assay [14], 0.0989 (inactive); in [16], -0.0985 (inactive).
With `Cc1ccc([C@@H]2C[C@@H](Sc3ccccc3)[C@H](C(=O)O)CN2S(=O)(=O)c2ccc(C)cc2)cc1`, the composite z-score was -0.0057 in assay [1]; 0.414 in assay [2]; 0.0512 in assay [3]; 0.983 in assay [4]; 1.59 in assay [5]; 1.57 in [6]. For the same compound, the composite z-score in assay [7] stood at 1.35; in [9], 0.936; in [10], 0.0373; in assay [11], 1.54; in assay [15], 3.53; in assay [17], 0.141. The results for the composite z-score in [18], in assay [19] and in assay [20] were 0.339, 1.08 and 0.0082, respectively. In addition, the z-score in assay [8] was -3.65 (inactive); in assay [12] it was -0.337 (inactive); in assay [13], 0.565 (inactive); in assay [14], -0.787 (inactive); in assay [16] it was -0.773 (inactive).
